Source: PubChem BioAssay AID2717 (Broad Institute, 2010)
In all, about 300,000 compounds went through this assay and about 3,200 (1.1%) were called active. Only a selection was taken, and actives are over-represented in it overall. Unmarked numbers belong to inactive results. Rule as the data show it: active = inhibition above about 75%; inconclusive = no clear call, values can overlap the other calls; inactive = below that; tested in HMLE shEcad cells.

Assay: cancer stem cell viability inhibitors, primary screen, luminescence (AID 2717)
Settings: cancer stem cell-like cells viability, at 7.5 µM, stronger effect = higher value

Compound | inhibition
Cn1c(N)c(C(=O)COC(=O)c2cccc(S(=O)(=O)N3CCOCC3)c2)c(=O)n(C)c1=O | 8.64%
CN(C(=O)CSc1cccc[n+]1[O-])C1CCCCC1 | -18.5%
O=C(O)c1ccc(NC(=O)c2ccc(COc3ccc(Cl)cc3)o2)cc1 | -2.6%
CN1CCN(CCCNC(=O)c2ccc(/C=C3\Oc4ccccc4N(Cc4ccc(Cl)cc4)C3=O)cc2)CC1 | 103% (active)
CCCCn1c(SCC(=O)NCC2CCCO2)nc2ccc(N3CCOCC3)cc2c1=O (centres undefined) | 34.5%
O=C(/C=C/Sc1ncn[nH]1)c1ccc(Cl)cc1 | 112% (active)
Cc1ccc(C)c(NC(=O)COC(=O)c2nn(C)c(=O)c3ccccc23)c1 | -4.9%
Cc1cccc(N=C2NC(=O)/C(=C/c3cn(C)c4ccccc34)S2)c1 | 47.4%
CCOc1ccc(NC(=O)CN(C)C(=O)Cc2sc(C)nc2-c2ccc(F)cc2)cc1OCC | -4.92%
CC(C)=N/N=C1/NC(=O)C(Cc2ccccc2)S1 (centres undefined) | -16.9%
CCCCn1c(CCCNC(=O)CC)nc2ccccc21 | -2.03%
CC1CCCCC12NC(=O)N(CC(=O)OCc1c(F)cccc1Cl)C2=O (centres undefined) | -8.77%
COc1cc(C=NNC(=O)c2cccnc2)ccc1OC(=O)c1ccccc1F | -6.57%
Cc1ccc(OCCC(=O)Nc2ccc(S(=O)(=O)Nc3nccs3)cc2)cc1 | -5.72%
CCN(C(=O)COC(=O)CCC(=O)c1cccs1)C1CCCCC1 | -3.12%
Cc1ccc(CNC(=O)CC(NC(=O)c2ccccc2)c2ccccc2)cc1 (centres undefined) | -10.4%
COc1cccc(NC(=O)CN2CCN(c3nc(-c4cccc(OC)c4)cs3)CC2)c1 | 2.49%
COC(=O)/C=C\C(=O)Nc1cccc([N+](=O)[O-])c1 | 88.5% (active)
COc1ccc(C=Nc2cccc3ncccc23)cc1 | -1.64%
Cc1ccc(NC(=S)NC(NC(=O)Cc2cccc3ccccc23)C(Cl)(Cl)Cl)cc1 (centres undefined) | 192% (active)
CCCC(CNC(=O)COC(=O)C1=NNC(=O)CC1)c1ccc(Cl)cc1Cl (centres undefined) | -14.7%

Compound | inhibition
Cc1ccc(CSc2nc(-c3ccccc3)c(C#N)c(=O)[nH]2)cc1 | 27.6%
CCCCNc1nc2c(c(=O)n(C)c(=O)n2C)n1Cc1cccc(OC)c1 | -3.15%
CC[C@]1(O)CC2CN(CCc3c([nH]c4ccccc34)[C@@](C(=O)OC)(c3cc4c(cc3OC)N(C=O)[C@H]3[C@@](O)(C(=O)OC)[C@H](OC(C)=O)[C@]5(CC)C=CCN6CC[C@]43[C@@H]65)C2)C1 (some centres undefined) | 62.5%
COc1ccc(CCNC(=O)CSc2nc3[nH]ncc3c(=O)n2-c2cccc(C(F)(F)F)c2)cc1OC | -2.41%
O=C(COC(=O)c1ccc(O)cc1O)c1ccc2c(c1)OCCO2 | 8.44%
COc1ccccc1CNC(=O)c1ccc(Cl)c(S(=O)(=O)N2CCCC2)c1 | -0.0556%
CC(OC(=O)/C=C/c1ccccc1)C(=O)Nc1ccc(C(N)=O)cc1 (centres undefined) | -9.55%
O=C(c1ccc(S(=O)(=O)NCc2ccco2)cc1)N1CCN(c2ccccc2)CC1 | -16.3%
O=C(COCc1cc(-c2ccc3c(c2)OCO3)on1)N1CCN(c2cccc(Cl)c2)CC1 | 36.2%
Oc1ccccc1N1CCN(C(=S)NCc2ccccc2)CC1 | 12%
CCCNC(=O)c1c(N)n(-c2ccc(S(N)(=O)=O)cc2)c2nc3ccccc3nc12 | 0.593%
COc1cc(OC)cc(-c2sc3ccc(OC)cc3c2-c2ccc3cc[nH]c3c2)c1 | 137% (active)
CC(NC(=O)COC(=O)Cn1cc(C(F)(F)F)ccc1=O)c1ccccc1 (centres undefined) | -18.4%
O=C1N[C@H](Cc2c[nH]c3ccccc23)COC(=O)[C@H](Cc2ccc(F)cc2)C/C=C\C[C@H]1CC(=O)N(CCO)Cc1ccccc1 | 36.2%
N#Cc1c(/N=C/N2CCCC2)oc(-c2ccccc2)c1-c1ccccc1 | 127% (active)
N#Cc1nc(-c2ccc(OCc3ccccc3)cc2)oc1NCCCN1CCOCC1 | 86.3% (active)
Oc1ccc(N2CCN(C(=S)NCc3ccccc3)CC2)cc1 | 76.5% (active)
COc1cccc(C2=CC(=O)C[C@H](c3ccc(OC)c(OC)c3)C2)c1 | -9.08%
O=Cc1cn(Cc2ccccc2)nc1-c1cccnc1 | -1.18%
Cc1ccc(-n2[nH]c(C)c(/C=N/N3C(=O)c4cccc5cccc(c45)C3=O)c2=O)cc1 | 24.4%
CN(CC(=O)Nc1ccc(C(N)=O)cc1)S(=O)(=O)c1ccc2c(c1)OCCO2 | -1.86%

Compound | inhibition
Cc1c(Cl)c([N+](=O)[O-])nn1Cc1ccc(C(=O)N/N=C\c2cc(Cl)ccc2O)o1 | 106% (active)
CCN(C[C@H]1N[C@@](CC)(C(=O)OC)[C@H]2C(=O)N(C)C(=O)[C@@H]12)C(=O)Nc1ccc(F)cc1 | -20.7%
Cc1ccc(NC(=O)C2CCC(C(C)(C)C)CC2)cc1S(=O)(=O)N1CCOCC1 (centres undefined) | 45.1%
Cc1ccc(-c2csc(-c3c[nH]c4ccccc34)n2)cc1 | 0.177%
Cc1ccc2c(c1)C1C[N+](C)(CC(=O)c3ccccc3)CCC1N2C(=O)c1ccccc1Cl (centres undefined) | -11.4%
Cc1cccc(-n2ncc3c(=O)[nH]c(SCC(=O)Nc4cc(C)on4)nc32)c1 | -7.48%
CC(=O)C12CC(C)=C(C)CC1CC1C3CCC4=CC(=O)CCC4(C)C3CCC12C (centres undefined) | 76.7% (active)
CC(C)(c1ccccc1)c1ccc(OCCN2CCCC2)cc1 | 91.2% (active)
CC(NC(=O)COC(=O)CCC(=O)c1ccc(Cl)cc1)c1ccccc1 (centres undefined) | -16.5%
O=c1ccc2c(-c3ccccc3S(=O)(=O)O)c3ccc(O)c(O)c3oc-2c1O | 25.4%
Cc1oc2c(F)c(F)c(F)c(F)c2c1S(=O)(=O)Nc1cccc(C(F)(F)F)c1 | 97.3% (active)
COc1cccc(/C=C2\C=C(c3ccc(C)cc3)OC2=O)c1OC(C)=O | -0.631%
CCOC(=O)N1CCN(C(=O)c2ccc(S(=O)(=O)Nc3cccc(C(F)(F)F)c3)cc2)CC1 | 8.22%
CCc1ccc(-c2nn(-c3ccccc3)cc2CSC(=N)N)cc1 | 118% (active)
COc1ccc(Nc2cc(Cl)ccc2C(=O)O)cn1 | 5.84%
Cc1nc2ccc(NC(=O)c3cccc(S(=O)(=O)N4CCOCC4)c3)cc2s1 | -13.4%
Cc1ccc(NC(=O)c2ccc(Cl)nc2)cc1S(=O)(=O)N1CCOCC1 | 33.6%
O=C(Nc1ccccc1Cl)Nn1cnnc1 | -3.82%
Cc1cc(NC(=O)CN2C(=O)NC(CC(C)C)C2=O)no1 (centres undefined) | -1.14%
COc1cccc(CC(=O)OCC(=O)NCc2ccc3c(c2)OCO3)c1 | -4.31%
O=C(COC(=O)c1cc[n+]([O-])cc1)Nc1ccc(Cl)c(C(F)(F)F)c1 | 13.8%

Compound | inhibition
Oc1ccccc1CN1CCN(C(c2ccccc2)c2ccccc2)CC1 | 28.7%
COC(=O)c1ccccc1Sc1c(/C=N/OCc2ccc(Cl)cc2)c(C(F)(F)F)nn1C | 17.8%
CC(C)c1ccc(NC(=S)NNc2ccc(Cl)c(C(=O)O)c2)cc1 | -18.1%
O=C(Nc1cc(-c2ccccc2)nn1-c1ccccc1F)c1ccc([N+](=O)[O-])cc1 | 1.45%
Cc1noc(C)c1S(=O)(=O)N(C)C[C@H]1Oc2ccc(NC(=O)C3CCCCC3)cc2C(=O)N([C@H](C)CO)C[C@@H]1C | -25.9%
COCCCNC(=O)CC1C[C@H](C(=O)N2CCCCC2)[C@@]2(CCc3ccccc3)c3[nH]c4ccccc4c3CCN2C1=O (some centres undefined) | -19.5%
COc1cccc(CNC(=O)CCCC(=O)Nc2cccc([N+](=O)[O-])c2)c1 | -9.18%
CCN(c1ccccc1)S(=O)(=O)c1cccc(C(=O)NCc2ccccc2CN2CCOCC2)c1 | -15.2%
Oc1c(CN2CCN(c3ccc(F)cc3)CC2)cc(Cl)c2cccnc12 | 138% (active)
Cc1ccc2c(CN3CCN(S(=O)(=O)c4ccccc4C(F)(F)F)CC3)cc(=O)oc2c1 | 0.831%
COCCN(CCOC)S(=O)(=O)NC[C@H]1O[C@@H](n2cnc3c(N)ncnc32)[C@H](O)[C@@H]1O | 2.3%
C[C@H](CO)N1C[C@H](C)[C@H](CN(C)C(=O)Nc2ccc(C(F)(F)F)cc2)Oc2c(NC(=O)c3ccncc3)cccc2C1=O | 6.77%
COC(=O)N/N=C/c1cn(CCCOc2ccc(C)cc2)c2ccccc12 | 25.8%
CCOC(=O)CSC1=C(C#N)C(c2ccco2)C(C(=O)OCc2ccccc2)=C(C)N1 (centres undefined) | -3.25%
CCOc1ccccc1Nc1nnc(SCC(=O)NCC2CCCO2)s1 (centres undefined) | -6.96%
Cc1cccc(-n2ncc(C#N)c2-n2cccc2)c1 | -10.4%
O=C(COC(=O)/C=C/c1cccc(Cl)c1)NCc1cccs1 | 2.73%
CCOC(=O)N1CCN(C(c2cccnc2)c2ccc3cccnc3c2O)CC1 (centres undefined) | 30.6%
CCCCNc1c(-c2cccc(Sc3ccc(OC)cc3)c2)nc2ccccn12 | 78% (active)
O=C1CC2(CCCC2)C(=O)N1CN1CCN(S(=O)(=O)c2ccc(F)cc2F)CC1 | -4.63%
S=C(Nc1cccc(Cl)c1)Nc1ccc2c(c1)OCCO2 | 4.65%
